Assay outcomes as filed in PubChem.
HDAC3 inhib: HDAC3 deacetylase inhibitors, primary screen, biochemical, fluorescence, cell-free homogeneous | inhibition, % at 8.3 µM | recombinant HDAC3, fluorogenic peptide/trypsin coupled | 320,000 compounds, 0.15% hits | Histone deacetylase 3 (Homo sapiens), O15379; in the data active = inhibition above about 26%, passing the limit was not always enough
APOBEC3G inh: APOBEC3G DNA deaminase inhibitors, primary screen, biochemical, fluorescence, single-stranded DNA substrate, uHTS. inhibition, % at 20 µM. recombinant A3G, ssDNA deamination FAM/TAMRA fluorescence. 330,000 compounds, 0.28% hits. DNA dC->dU-editing enzyme APOBEC-3G (Homo sapiens), Q9HC16. AID 493012, 2011;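 active = inhibition of at least 40% at 20 µM, with no more than 30% in the related APOBEC3A deaminase screen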
A3A deaminase: APOBEC3A ssDNA deaminase inhibitors, primary screen, selectivity assay for APOBEC3G inhibitor project, biochemical, FAM/TAMRA oligo cleavage fluorescence. DNA dC->dU-editing enzyme APOBEC-3A (Homo sapiens), P31941. recombinant A3A, FAM/TAMRA ssDNA deamination fluorescence. inhibition, % at 20 µM. 330,000 compounds, 0.41% hits. AID 493011, 2011;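 active = at least 40% inhibition at 20 µM here, with at most 30% in a related deaminase screen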
Target sequence (P31941 whole entry, looked up): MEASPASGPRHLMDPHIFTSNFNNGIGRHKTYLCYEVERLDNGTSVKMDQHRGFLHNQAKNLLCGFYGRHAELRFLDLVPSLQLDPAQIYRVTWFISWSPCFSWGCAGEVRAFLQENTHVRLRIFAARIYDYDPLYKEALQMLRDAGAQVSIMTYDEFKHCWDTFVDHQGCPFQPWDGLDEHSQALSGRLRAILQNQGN
LANA-H2B inh: blockers of LANA interaction with H2A/H2B – biochemical, FP readout, HTS, primary screen | Protein LANA1 (Human herpesvirus 8 type P (isolate GK18)), Q9QR71 | cell-free LANA-H2A/H2B peptide, fluorescence polarization | inhibition, % (concentration not given with the values) | 320,000 compounds, 0.6% hits | AID 2629, 2010; in the data active = inhibition mostly above about 10%, no sharp cut-off; inactive = mostly below about 6.7%
Each line names hits and unclear results; the compound was inactive in the other large screens; ! = not active in a repeat. Hits are enriched below; roughly 1.4% of the tested compounds scored in any of these assays.

COc1ccc(CCN2CC(C(=O)Nc3nnc(Cc4ccccc4)s3)CC2=O)cc1OC (stereo not given)	LANA-H2B inh 10.8
COC(=O)[C@]1(Cc2ccccc2)N[C@H](CN(C)S(=O)(=O)c2ccc(C(C)(C)C)cc2)[C@@H]2C(=O)N(C)C(=O)[C@@H]21	none
COc1ccc(S(=O)(=O)C(C#N)c2nc3ccccc3nc2N2CCCCC2)cc1 (stereo not given)	APOBEC3G inh 41.2
CN(CCCC1CCCC1)C(=O)CCc1nnc(-c2ccccc2)o1	none
CCN(CC)S(=O)(=O)c1ccc(N2CCOCC2)c(NC(=O)COc2ccc(OC)cc2)c1	LANA-H2B inh active
O=C(NCc1cccc(Cl)c1)c1ccc2c(c1)SC1=NS(=O)(=O)CCN12	LANA-H2B inh 16.3
COc1ccc2c(c1)C(=O)Cc1ccccc1O2	LANA-H2B inh 17
CCn1c(SCC(=O)OC)nc2sc3c(c2c1=O)CCC3	none
CN(C)CC(O)CN(c1ccccc1)c1ccccc1 (stereo not given)	none
Cc1ccc(NC(=O)c2cccc(NC3=NC4CS(=O)(=O)CC4S3)c2)cc1C (stereo not given)	LANA-H2B inh 24.3
Cc1cnc(C(=O)N2CCc3c([nH]c4ccccc34)C2c2ccc(F)cc2)cn1 (stereo not given)	none
COc1ccc(S(=O)(=O)CCC(=O)N2CCN(c3ccc(C(C)=O)cc3)CC2)cc1	LANA-H2B inh 13
CC(C)(C)OC(=O)N[C@@H](Cc1ccccc1)c1nnc(S(=O)(=O)Cc2cccc(F)c2)o1	HDAC3 inhib 69
O=C(CC1C(=O)NCCN1Cc1ccccc1C(F)(F)F)NC1CCCCC1 (stereo not given)	none
COc1ccc(OC)c2sc(N(CCCN(C)C)C(=O)c3ccc(S(=O)(=O)N4CCc5ccccc5C4)cc3)nc12	HDAC3 inhib 40.9
Cc1ccc(C(=O)NC(=C(Cl)Cl)S(=O)(=O)c2ccccc2)cc1	LANA-H2B inh 14
C=C(C)COc1ccc(-c2nc(N)ncc2Oc2ccccc2OC)c(O)c1	HDAC3 inhib 29.8
O=C(CC1C(=O)NCCN1Cc1ccccc1C(F)(F)F)NC1CCC1 (stereo not given)	LANA-H2B inh 181
COc1ccc(/C=C2\SC(=O)N(CCC(=O)N(C)C3CCS(=O)(=O)C3)C2=O)cc1 (stereo not given)	none
CC(=O)c1cccc(S(=O)(=O)NC2CCSc3ccccc32)c1 (stereo not given)	none
CCN(CC)S(=O)(=O)c1ccc2oc(SCC(=O)Nc3cc(C)on3)nc2c1	LANA-H2B inh 98.9
CSCCC(NC(=O)C1CCC(C)CC1)C(=O)Nc1ccc(NC(C)=O)cc1 (stereo not given)	none
Oc1cccc(/C=N/NC(=S)Nc2cccnc2)c1O	LANA-H2B inh 197 (no result: APOBEC3G inh, A3A deaminase)
COc1cccc(CN(C)C(=O)CN2C(=O)NC(c3ccccc3)(c3ccccc3)C2=O)c1	none (no result: HDAC3 inhib, LANA-H2B inh)
CCCCn1nc(C(=O)N(CC)CC(=O)Nc2c(F)cccc2F)c2ccccc2c1=O	none
COc1ccccc1Oc1ccc(N2CC(C(=O)OCC(=O)c3ccccc3)CC2=O)cc1 (stereo not given)	none
C=CCc1ccccc1OCC(O)CN1C(=O)c2ccccc2C1=O (stereo not given)	LANA-H2B inh 13
CCOC(=O)C1=C[C@]2(CC)CCCN3CCc4c(n1c1ccccc41)[C@@H]32	LANA-H2B inh 19!
Oc1ccc(/C=N/NC(=S)Nc2cccnc2)c(O)c1	none
CCCCN(C)CC(O)Cn1cc(/C=C/C(=O)c2cccs2)c2ccccc21 (stereo not given)	LANA-H2B inh active (no result: APOBEC3G inh, A3A deaminase)
CC(OC(=O)C1=COCCO1)C(=O)NC1(C#N)CCCCC1 (stereo not given)	none
COc1ccccc1N1CCN(C2CC(=O)N(c3cccc(Cl)c3)C2=O)CC1 (stereo not given)	LANA-H2B inh 21.5
CCc1cc(-c2nc(N)ncc2-c2ccc(Br)cc2)c(O)cc1OC	LANA-H2B inh 19.2
COc1ccc(CC(=O)NCC(=O)N/N=C/c2ccc(C)o2)cc1	HDAC3 inhib inconclusive
Cn1c(=O)c(N)c2c3c(c(Br)ccc31)C(=O)c1ccccc1-2	LANA-H2B inh 42.7
COc1ccc(-c2nn(CCC(=O)O)cc2/C=C/C(=O)O)cc1[N+](=O)[O-]	none
CCc1cc(-c2[nH]ncc2-c2ccc3c(c2)OCO3)c(O)cc1O	LANA-H2B inh -8.4
